Results on 15 molecules are retold here after PubChem BioAssay (Tox21).

Values without a mark were called inactive. Results filed as inconclusive are left out. Active and inactive are the calls of the source. Unless noted, the call rests on the fitted dose curve; in most records, active means well fitted curve in the direction sought with a large enough effect in the repeat runs; inconclusive means weak or mixed curves; inactive means no such curve, though single readings can be large; an effect the other way counts as inactive or inconclusive.

Test [1] can be described thus: qHTS assay for small molecules that induce genotoxicity in human embryonic kidney cells expressing luciferase-tagged ATAD5 (AID 651632). Further: nearly all actives have a fitted effect of over 15% in size. Summed up:
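Cells were seeded at 2,000 per well, dosed with compound, and incubated 16 hr at 37C in 5% CO2. Luciferase activity was then quantified after a 30 min room-temperature incubation with Amplite.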

Test [2] is described as follows: qHTS assay for small molecule agonists of the p53 signaling pathway - cell viability (AID 651633; calls by dose curve; further: series mostly up to about 83 µM; nearly all actives have a fitted effect of over 30% in size). Summed up: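 p53RE-bla cells were treated with compound for 16 hours at 37 C. Cytotoxicity was then measured as CellTiter-Glo luminescence after 30 min at room temperature.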
On the technique in general: Quantitative high-throughput screening tests each substance at several concentrations.

Test [3] in a line: qHTS assay for small molecules that induce genotoxicity in human embryonic kidney cells expressing luciferase-tagged ATAD5 - cell viability (AID 651634; calls by dose curve; further: nearly all actives have a fitted effect of over 25% in size). Summed up: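 Cells (HEK293T, luciferase-tagged ATAD5) are seeded at 2,000 per well, dosed with compound or DMSO vehicle, and incubated 15.5 hr at 37C and 5% CO2. CellTiter-Fluor is added for 30 min before fluorescence is measured.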

The nature of test [4]: qHTS assay for small molecule disruptors of the mitochondrial membrane potential - cell viability (AID 720634; calls by dose curve;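 further: human HepG2 liver cancer cells; series mostly up to about 83 µM; nearly all actives have a fitted effect of over 20% in size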). Summed up:
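Cytotoxicity was measured by ATP quantitation in HepG2 wells that had first been treated with compound for 1 hr and stained with m-MPI dye; CellTiter-Glo incubation was 30 min at room temperature.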

Test [5] is described as follows: qHTS assay for small molecule disruptors of the mitochondrial membrane potential (AID 720635). Further: potency means the concentration at half of the fitted maximal effect. Summed up:
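HepG2 cells exposed to compound 1 hr at 37C, then Mito-MPS dye 30 min. Ratio read of aggregate (540/590 nm) versus monomer (490/535 nm) fluorescence.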

Test [6] is described as follows: qHTS assay to test for compound auto fluorescence at 590 nm (red) in HepG2 cells (AID 720674). Summed up:
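Fluorescence at 590 nm emission following 540 nm excitation was recorded from HepG2 wells one hour after compound transfer, with DMSO-only wells as vehicle and Rose Bengal sodium equivalency as the scale.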

The nature of test [7]: qHTS assay to test for compound auto fluorescence at 535 nm (green) in HepG2 cells (AID 720675).
Test [8] is described as follows: qHTS assay to test for compound auto fluorescence at 460 nm (blue) in HEK293 cells (AID 720678). Summed up:
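Blue read-out at excitation 405 nm and emission 460 nm follows overnight compound exposure of HEK293 cells at 37C in 5% CO2. Activity is given as auto fluorescence equivalency to triamterene.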

A short description of test [9]: qHTS assay to test for compound auto fluorescence at 590 nm (red) in HEK293 cells (AID 720679). Summed up:
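Red channel, Ex/Em 540/590nm; signal expressed as equivalency to Rose Bengal sodium. HEK293, 2,000 cells/well, 10% dialyzed FBS; 23 nL compound pinned after 4-5 hr attachment; overnight 37C/5% CO2 before reading.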

Test [10] can be described thus: qHTS assay to test for compound auto fluorescence at 535 nm (green) in HEK293 cells (AID 720680).
Test [11] in a line: qHTS assay to test for compound auto fluorescence at 460 nm (blue) in HEK293 cell free culture (AID 720681). Summed up:
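Compounds were added to cell-free DMEM with 10% FBS and fluorescence read directly. The blue channel used 405 nm excitation and 460 nm emission, with triamterene as the reference fluorophore.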

Test [12] in a line: qHTS assay to test for compound auto fluorescence at 535 nm (green) in HEK293 cell free culture (AID 720682). Summed up:
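DMEM + 10% FBS, cell-free; cpd or DMSO pinned in; Ex485/Em535 read; output as fluorescein-equivalent signal.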

Test [13] in a line: qHTS assay to test for compound auto fluorescence at 590 nm (red) in HEK293 cell free culture (AID 720683). Summed up: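 Cell-free wells of DMEM with 10% FBS received compound, and intrinsic fluorescence was read at excitation/emission 540/590 nm. Values expressed as equivalence to Rose Bengal sodium.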
The nature of test [14]: qHTS assay to test for compound auto fluorescence at 460 nm (blue) in HepG2 cell free culture (AID 720685). Summed up:
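Cell-free plates of MEM plus 10% FBS received 23 nL compound or DMSO vehicle; blue-channel (405/460 nm) intensity scored against triamterene as reference fluorophore.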

The nature of test [15]: qHTS assay to test for compound auto fluorescence at 535 nm (green) in HepG2 cell free culture (AID 720686).
Test [16] is described as follows: qHTS assay for small molecule agonists of the p53 signaling pathway (AID 651631; calls by dose curve; further: nearly all actives have a fitted effect of over 15% in size). Summed up: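 Testing took place in human colorectal HCT-116 cells with stable p53RE-driven beta-lactamase. After 16 h of compound exposure at 37 °C, a FRET substrate was added and fluorescence recorded 2 h later.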
Test [17] is described as follows: qHTS assay to test for compound auto fluorescence at 590 nm (red) in HepG2 cell free culture (AID 720684). Summed up:
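Auto fluorescence equivalency versus Rose Bengal sodium, red channel Ex/Em 540/590 nm; compounds in cell-free MEM/10% FBS; DMSO vehicle control.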

A short description of test [18]: qHTS assay to test for compound auto fluorescence at 460 nm (blue) in HepG2 cells (AID 720687). Summed up: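 HepG2 cells in MEM with 10% FBS, attached overnight at 37 C, were exposed to compound or DMSO for 1 hr at 37 C, 5% CO2. Blue fluorescence was read at 405/460 nm, with triamterene as reference fluorophore.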
Test [19] concerns the target Glucocorticoid receptor (Homo sapiens) (UniProt P04150). The test is described as follows: qHTS assay to identify small molecule agonists of the glucocorticoid receptor (GR) signaling pathway (AID 720691; active means well fitted activation curve with a large enough effect in the signal ratio in the repeat runs, not every such curve was filed as active; the % refers to the signal ratio). Summed up: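 Steps: seed GR-bla HeLa cells, incubate 4 h at 37 C/5% CO2; pin-transfer DMSO-dissolved compounds; incubate 18 h at 37 C; add LiveBLAzer B/G FRET substrate; after 2 h at room temperature, measure fluorescence.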

Test [20] has the same target. The test is described as follows: qHTS assay to identify small molecule antagonists of the glucocorticoid receptor (GR) signaling pathway (AID 720692; active means well fitted inhibition curve with a large enough effect in the signal ratio in the repeat runs, not every such curve was filed as active; the % refers to the signal ratio). Summed up:
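Antagonism was scored as loss of dexamethasone-driven (5 nM final) reporter signal in HeLa cells bearing a glucocorticoid response element–beta-lactamase construct, after 18 h compound exposure at 37 C and 2 h FRET substrate loading.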
On the % scale 0 is the no-effect control and ±100 the full control effect.

Glucocorticoid receptor (Homo sapiens), sequence (P04150 whole entry, looked up): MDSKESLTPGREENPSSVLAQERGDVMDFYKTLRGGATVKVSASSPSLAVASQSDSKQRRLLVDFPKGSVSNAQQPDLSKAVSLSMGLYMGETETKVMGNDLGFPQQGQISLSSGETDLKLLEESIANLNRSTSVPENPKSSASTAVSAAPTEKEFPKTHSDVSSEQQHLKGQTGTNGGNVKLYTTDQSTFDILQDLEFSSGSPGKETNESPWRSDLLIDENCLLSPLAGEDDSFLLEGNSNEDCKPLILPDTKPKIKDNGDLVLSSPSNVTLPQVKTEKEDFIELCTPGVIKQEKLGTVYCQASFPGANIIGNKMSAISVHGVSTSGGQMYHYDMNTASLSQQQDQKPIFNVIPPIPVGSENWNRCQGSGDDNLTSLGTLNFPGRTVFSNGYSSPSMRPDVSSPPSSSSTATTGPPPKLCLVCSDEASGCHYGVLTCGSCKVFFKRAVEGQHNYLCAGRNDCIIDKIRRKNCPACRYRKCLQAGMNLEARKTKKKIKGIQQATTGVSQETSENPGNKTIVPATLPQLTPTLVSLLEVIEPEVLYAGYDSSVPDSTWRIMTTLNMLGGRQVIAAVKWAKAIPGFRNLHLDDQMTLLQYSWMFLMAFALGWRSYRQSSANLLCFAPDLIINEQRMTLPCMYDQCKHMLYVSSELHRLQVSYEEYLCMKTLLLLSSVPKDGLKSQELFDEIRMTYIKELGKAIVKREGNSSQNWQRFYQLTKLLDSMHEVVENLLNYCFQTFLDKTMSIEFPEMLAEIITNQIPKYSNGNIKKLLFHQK

Regarding `CN1CCC[C@@H]1Cc1c[nH]c2ccc(CCS(=O)(=O)c3ccccc3)cc12`, the Potency result in [1], in test [2], in test [3], in test [4] and in [5] was “inactive” throughout. The result in test [6], in test [7], in test [8], in test [9], in test [10] and in test [11] was inactive. Also, the molecule was classed as inactive in [12], in test [13], in [14] and in [15].
Consider `Nc1ccc2ccccc2c1S(=O)(=O)O`, for which the Potency result in [16], in [2], in test [3], in [4], in test [5] and in [19] was “inactive” each time. Further, the result in test [6], in test [7], in test [8], in test [10], in [11] and in test [12] was inactive. For the same molecule, the result in [13], in [17], in test [14], in test [15] and in test [18] was inactive.
Turning to `CCC(=O)O[C@]1(C(=O)SCF)[C@H](C)C[C@H]2[C@@H]3C[C@H](F)C4=CC(=O)C=C[C@]4(C)[C@@]3(F)[C@@H](O)C[C@@]21C`, the Potency entry in [16], in test [1], in test [3] and in test [4] was “inactive” each time. Further, the Potency in test [5] is 7.17 µM (active). In addition, in test [6], the fluorescence, relative to Rose Bengal is -0.521% [at 18.6 µM]. Further, the fluorescence, % of fluorescein control in test [7] was 0.0108% [at 18.6 µM]; in [15], 0.0971% [at 18.6 µM]. Also, the fluorescence, % of triamterene in test [8] is 0.0153% [at 18.6 µM]. Besides, the fluorescence, % of fluorescent control is -0.0536% [at 18.6 µM] in [9], -0.193% [at 18.6 µM] in test [13], 0.0563% [at 18.6 µM] in test [14] and -0.137% [at 18.6 µM] in [18]. Moreover, the fluorescence, % of fluorescein in test [10] is 0.0173% [at 18.6 µM]. In test [12], the activity change was 0.0558% [at 18.6 µM]. The fluorescence, % of Rose Bengal in [17] is 0.622% [at 18.6 µM].
As to `CC(=O)N[C@@H](CC(C)C)C(=O)O`, the Potency entry in test [16], in test [1], in test [3], in [4] and in [5] was “inactive” each time. For the same molecule, the result in [6], in [7], in test [8], in [9], in test [10] and in test [12] was inactive. In addition, the molecule was classed as inactive in [13], in [14], in test [15] and in [18].
As to `CO[Si](C)(C)OC`, the Potency result in test [16], in test [3], in test [4], in test [19] and in test [20] was “inactive” throughout. For the same molecule, the molecule was classed as inactive in [6], in [7], in [9], in test [10], in test [11] and in test [12]. For the same molecule, the result in test [13], in test [17], in test [14], in [15] and in [18] was inactive.
In the case of `CC(=O)OC(C)OC(C)=O`, the Potency entry in test [16], in test [1], in [3], in test [5], in test [19] and in [20] was “inactive” throughout. The call in [7], in test [10], in [12], in [13], in test [17] and in test [14] was inactive. The outcome in test [15] and in test [18] was inactive.
`CNCCC(Oc1ccccc1OC)c1ccccc1` (stereo unspecified): the Potency result in [1], in [2], in [3], in [4] and in [5] was “inactive” throughout. For the same molecule, the call in test [6], in test [7], in test [8], in [9], in test [10] and in test [12] was inactive. Further, the result in [13], in [17], in test [14], in test [15] and in test [18] was inactive.
As for `CC(C)NC[C@@H](O)COc1cccc2ccccc12`, the Potency entry in test [16], in test [2], in test [3] and in [4] was “inactive” in each case. The molecule was called inactive in test [6], in [7], in test [9], in test [10], in test [11] and in test [12]. In addition, the result in test [13], in [17], in test [14] and in [15] was inactive.
On to `CCc1cc(Cl)c(OC)c(C(=O)NC[C@@H]2CCCN2CC)c1O`, for which the Potency result in test [16], in [1], in [2], in test [19] and in test [20] was “inactive” throughout. Besides, the molecule was classed as inactive in [7], in [8], in test [9], in test [10], in test [11] and in test [12]. Also, the result in [13], in test [14] and in test [15] was inactive.
In the case of `CCC/C=C/CO`, the Potency result in test [1], in test [2], in [3], in test [4] and in test [19] was “inactive” each time. Also, the molecule was classed as inactive in test [6], in [7], in [8], in test [9], in [11] and in test [12]. In addition, the molecule was called inactive in [13], in [17], in test [14], in test [15] and in test [18].
Regarding `CO[C@@]1(NC(=O)CSCC#N)C(=O)N2C(C(=O)O)=C(CSc3nnnn3C)CS[C@@H]21`, the Potency result in test [1], in test [2], in test [3], in [4], in [5] and in [19] was “inactive” each time. The call in test [6], in [7], in test [9], in [10], in test [11] and in [12] was inactive. Further, the call in test [13], in [17], in test [14], in test [15] and in test [18] was inactive.
Consider `CCCNC(C)(C)COC(=O)c1ccccc1`, for which the Potency result in test [1], in test [2], in test [3], in test [4], in test [5] and in [19] was “inactive” each time. Moreover, the Potency entry in test [20] is “inactive”. Besides, the call in [7], in [8], in test [9], in test [10], in test [12] and in [13] was inactive. The result in [14], in test [15] and in [18] was inactive.
Consider `O=c1[nH]cnc2c1ncn2[C@@H]1O[C@H](CO)[C@@H](O)[C@H]1O`, for which the Potency entry in test [1], in test [2], in test [3], in test [4], in test [5] and in test [19] was “inactive” each time. For the same molecule, the Potency entry in [20] is “inactive”. The molecule was called inactive in [7], in [8], in [9], in test [10], in test [11] and in test [12]. In addition, the molecule was classed as inactive in test [13], in test [17], in [14], in [15] and in test [18].
In the case of `CCOc1ccc(OCC)c(Cl)c1`, the Potency entry in [1], in test [2], in [3], in [4] and in test [19] was “inactive” in each case. Besides, the call in [6], in [7], in [8], in test [9], in test [10] and in [12] was inactive. For the same molecule, the call in test [17], in test [14], in [15] and in test [18] was inactive.
Take `O=C1CCCCC1C1CCCCC1` (stereo unspecified): the Potency result in test [1], in test [2], in test [3], in [4], in [19] and in test [20] was “inactive” throughout. Further, the molecule was classed as inactive in [7], in [8], in test [9], in test [10], in test [11] and in test [12]. Also, the result in test [13], in test [17], in test [14], in test [15] and in test [18] was inactive.
